# From PubChem BioAssay (EPA / NIEHS)
# Several values for one entry are separate records, joined by “and”; a condition that tells them apart may be missing. Equal values may be shown once. Activity calls are given as the source filed them. How the source made its calls: active means hit-call score of the fitted dose curve at least 0.9, where 1 is the maximum; inactive means score below 0.9.
# Assays:
# [1] = read-out: Urokinase-type plasminogen activator receptor (uPAR), PLAUR (gene 5329); assay: BSK_BE3C_uPAR: BioMAP Diversity Plus: BE3C Assay for Urokinase-type plasminogen activator receptor (uPAR) Biomarker Activity (AID 2283039); settings: primary human bronchial epithelial cells; actives raise or lower the signal;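 further: uPAR protein level measured by ELISA on the cells; cells exposed to compound for one day before measurement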
# How it was run: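 ELISA readout of uPAR on human lung primary bronchial epithelial cells, 24 h post-dosing. Bidirectional curve fit relative to DMSO vehicle baseline; gain or loss of signal both scored.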
# [2] = read-out: Interleukin-6 (IL6), IL6 (gene 3569); assay: BSK_CASM3C_IL6: BioMAP Diversity Plus: CASM3C Assay for Interleukin-6 (IL6) Biomarker Activity for (AID 2283040); settings: primary human coronary artery smooth muscle cells; actives raise or lower the signal
# [3] = read-out: Tissue plasminogen activator (tPA), PLAT (gene 5327); assay: BSK_BE3C_tPA: BioMAP Diversity Plus: BE3C Assay for Tissue plasminogen activator (tPA) Biomarker Activity (AID 2283041); settings: primary human bronchial epithelial cells; actives raise or lower the signal;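 further: tPA level quantified by ELISA one day after compound addition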
# How it was run: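 ELISA read-out of tPA on human primary bronchial epithelial cells, 24 h post-dosing; bidirectional fit vs DMSO negative control/baseline.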
# [4] = read-out: Interleukin-8 (IL8), CXCL8 (gene 3576); assay: BSK_CASM3C_IL8: BioMAP Diversity Plus: CASM3C Assay for Interleukin-8 (IL8) Biomarker Activity (AID 2283042); settings: primary human coronary artery smooth muscle cells; actives raise or lower the signal;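 further: IL-8 protein level quantified by ELISA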
# [5] = read-out: Human Leukocyte Antigen - DR isotype (HLADR), HLA-DRA (gene 3122); assay: BSK_CASM3C_HLADR: BioMAP Diversity Plus: CASM3C Assay for Human Leukocyte Antigen - DR isotype (HLADR) Biomarker Activity (AID 2283043); settings: primary human coronary artery smooth muscle cells; actives raise or lower the signal;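 further: cell-surface HLA-DR protein level quantified by ELISA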
# [6] = read-out: Macrophage colony-stimulating factor (MCSF), CSF1 (gene 1435); assay: BSK_CASM3C_MCSF: BioMAP Diversity Plus: CASM3C Assay for Macrophage colony-stimulating factor (MCSF) Biomarker Activity (AID 2283044); settings: primary human coronary artery smooth muscle cells; actives raise or lower the signal;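 further: M-CSF protein amount quantified by ELISA after 24 h exposure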
# [7] = read-out: Low-density lipoprotein receptor (LDLR), LDLR (gene 3949); assay: BSK_CASM3C_LDLR: BioMAP Diversity Plus: CASM3C Assay for Low-density lipoprotein receptor (LDLR) Biomarker Activity (AID 2283045); settings: primary human coronary artery smooth muscle cells; actives raise or lower the signal;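 further: LDLR protein level on the cell surface quantified by ELISA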
# [8] = read-out: Monocyte Chemoattractant Protein-1 (MCP1), CCL2 (gene 6347); assay: BSK_CASM3C_MCP1: BioMAP Diversity Plus: CASM3C Assay for Monocyte Chemoattractant Protein-1 (MCP1) Biomarker Activity (AID 2283046); settings: primary human coronary artery smooth muscle cells; actives raise or lower the signal;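 further: MCP-1 level quantified by ELISA 24 h after dosing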
# [9] = BSK_CASM3C_Proliferation: Cell Proliferation Assessment in the BioMAP Diversity Plus: CASM3C Assay (AID 2283047); settings: primary human coronary artery smooth muscle cells;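 further: sulforhodamine B total protein stain as relative cell number at 560 nm; sub-confluent cells exposed 48 h before staining; fitted both ways against DMSO so gain or loss of cell number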
# [10] = read-out: Monokine induced gamma interferon (MIG), CXCL9 (gene 4283); assay: BSK_CASM3C_MIG: BioMAP Diversity Plus: CASM3C Assay for Monokine induced gamma interferon (MIG) Biomarker Activity (AID 2283048); settings: primary human coronary artery smooth muscle cells; actives raise or lower the signal;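 further: MIG protein level measured by ELISA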
Compound,outcome [1],outcome [2],outcome [3],outcome [4],outcome [5],outcome [6],outcome [7],outcome [8],AC50 [9],outcome [10],outcome [9],AC50 [2]
C#CCC1=C(C)C(OC(=O)C2C(C=C(C)C)C2(C)C)CC1=O (stereo not given),inactive,inactive,inactive,inactive,inactive,inactive,inactive,inactive,26.8 µM (active),inactive,,
CCCCOC(=O)c1ccccc1C(=O)O,inactive,inactive,inactive,inactive,inactive,inactive,inactive,inactive,,inactive,inactive,
CNC(=O)ON=C(C)SC,inactive,inactive,inactive,inactive,inactive,inactive,inactive,inactive,,inactive,inactive,
CCC(CC)Nc1c([N+](=O)[O-])cc(C)c(C)c1[N+](=O)[O-],inactive,,inactive,inactive,inactive,inactive,inactive,inactive,13.9 µM (active),inactive,,26.9 µM (active)
FC(F)C(F)(F)OCC(Cn1cncn1)c1ccc(Cl)cc1Cl (stereo not given),inactive,inactive,inactive,inactive,inactive,inactive,inactive,inactive,,inactive,inactive,
Cc1nn(-c2cc(NS(C)(=O)=O)c(Cl)cc2Cl)c(=O)n1C(F)F,inactive,inactive,inactive,inactive,inactive,inactive,inactive,inactive,,inactive,inactive,
CCOP(=S)(OCC)SCCSCC,inactive,inactive,inactive,inactive,inactive,inactive,inactive,inactive,,inactive,inactive,
CCc1cnc(C2=NC(C)(C(C)C)C(=O)N2)c(C(=O)O)c1 (stereo not given),inactive,inactive,inactive,inactive,inactive,inactive,inactive,inactive,,inactive,inactive,
CC(C)=CC1C(C(=O)OCN2C(=O)C3=C(CCCC3)C2=O)C1(C)C (stereo not given),inactive,inactive,inactive,inactive,inactive,inactive,inactive,inactive,20 µM (active),inactive,,
CN(C)[C@@H]1C(=O)C(C(N)=O)=C(O)[C@@]2(O)C(=O)C3=C(O)c4c(O)cccc4[C@@](C)(O)[C@H]3[C@H](O)[C@@H]12,inactive,inactive,inactive,inactive,inactive,inactive,inactive,inactive,28.7 µM (active) and 11 µM (active),inactive,,
